Data taken from PubChem BioAssay (NCI).
About 83,000 compounds went through this panel and 20% of them were active in at least one assay; those are over-represented in the sample as a whole.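 How to read the values: 0–100, growth inhibition (40 = 60% inhibited); 0, no net growth; -100 to 0, cell death (-40 = 40% of starting cells died; -100 = all dead).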 Unmarked numbers belong to inactive results. Active and inactive are the calls of the source.

test system: NCI-H522 lung; test: NCI-60 one-dose screen, 48 h (100 = growth as untreated, 0 = no growth, -100 = all killed); details: 10 µM unless noted
Protocol: Growth inhibition of the NCI-H522 human Non-Small Cell Lung tumor cell line is measured as a screen for anti-cancer activity. Cells are grown in 96 well plates and exposed to the test compound for 48 hours. Compounds are tested at a single concentration, which is 10^-5 M for most compounds. The reported endpoint is percent growth (GI% or GIPRCNT), where numbers from 0 - 100% represent growth inhibition, and numbers from -100% - 0 represent cell death. For example, a value of 40 represents 60% growth inhibition. A value of 0 means no net growth occurred over the course of the experiment. A value of -40 indicates 40% of cells at the beginning of the experiment died by the end of the experiment. A value of -100 means all cells are dead at the end of the experiment.
NCI-60 Human Tumor Cell Lines Screen was performed using the standard one-dose NCI protocol, which is described in more detail at https://dtp.cancer.gov/discovery_development/nci-60/default.htm.
Compounds with GIPRCNT values below 10 were considered active. Activity score was based on GIPRCNT using the following formula: […]
Score is 0 for GIPRCNT values of 100 or above, 50 for GIPRCNT values of 0, and 100 for GIPRCNT values of -100.

Structure (SMILES) | growth
NC(=Nc1ccccc1)SCCCSC(N)=Nc1ccccc1 | 69.2%
CCn1c(CN2CCN(Cc3ccccc3)CC2)nc2cc(NC(=O)c3cccs3)ccc21 | -64.4% (active)
O=C(/C=C/c1ccccc1)n1c(-c2ccccc2)nc2ccccc21 | 102%
COc1ccc2c(c1)N(CCO)C1=C(C(=O)OC1)C2c1cccc(Br)c1 (stereo not given) | -19.2% (active)
COC(=O)/C=C/c1cc(OC(C)=O)c2c(c1)[C@@H](C(=O)OC)[C@H](c1ccc(OC(C)=O)c(OC(C)=O)c1)O2 | -25.3% (active)
Clc1ccc(Nc2ncnc3c2sc2ncccc23)cc1 | 31.5%
Nc1nc(N)c2cc(CNc3ccc(Cl)c(Cl)c3)ccc2n1 | 13.4%
Oc1[nH]c2ccc(Cl)cc2c1/C=c1/ccc2c(c1)N=C(c1ccc(F)cc1)N=2 | 80.7%
CCCCCCCCCCCCCCCCS(=O)(=O)Nc1cc(C(=O)NN)cc(C(=O)NN)c1 | 78.4%
CO[C@@]12[C@@H]3NC3CN1C1=C(C(=O)C(N)=C(C)C1=O)[C@@H]2COC(N)=O (stereo not given in full) | -9.07% (active)
C/C(=N\NC(=S)Nc1ccccc1)c1ccccn1 | 12.6%
CCOC(=O)c1ccc(NCCC(=O)O)cc1 | 91.3%
O=C1/C(=C\c2cccn2Cc2ccc(Cl)cc2)c2ccccc2N1c1c(Cl)cccc1Cl | 76.6%
Cc1cc(O)ccc1C1=NN(c2ccc(S(N)(=O)=O)cc2)C(=O)CC1 | -36.6% (active)
CCCCNCCC(O)c1cc2ccc(C(F)(F)F)cc2c2cc(C(F)(F)F)ccc12 (stereo not given) | -83% (active)
COc1cc(C2Nc3ccccc3S2)cc(CN2CCOCC2)c1O (stereo not given) | -2.67% (active)
COc1cccc(Cn2c(-c3nonc3NC(C)=O)nc3ccccc32)c1 | -20.6% (active)
CNC(=O)c1cc(Oc2ccc(NC(=O)c3nc(S(C)(=O)=O)n(C)c3-c3ccc(F)cc3)cc2)ccn1 | 84.5%
COc1cc(/C=C/C(=O)c2ccc(NC(=O)CSc3nnc(-c4ccc(Cl)cc4)n3-c3ccccc3)cc2)cc(OC)c1OC | 63.8%
Cc1n(Cc2ccc3ccccc3n2)cc[n+]1Cc1ccc2ccccc2c1 | 3.95% (active)

Structure (SMILES) | growth
Cc1ccc(NC(=O)Cn2nncc2CN2C(=O)CSC2=O)cc1C | 94.8%
COC(=O)c1cc2oc(/C=N/NC(=O)c3cc4oc(-c5cccc(C(F)(F)F)c5)cc4[nH]3)cc2n1Cc1ccccc1 | 97.4%
COc1ccc(-c2nsc3c2NC(=O)CC3c2ccc3c(c2)OCO3)cc1 (stereo not given) | -30.1% (active)
Cn1c(=O)c2c3c(oc2c2ccccc21)C(=O)c1ccccc1C3=O | 50.6%
O=c1c2sc3ncc(Cl)cc3c2nnn1-c1cccc(Cl)c1 | 82%
Nc1cc2nc3ccccc3oc-2cc1=O | -16.5% (active)
O=C(Nc1ccc(Cl)c(C(F)(F)F)c1)c1ccc(Nc2ccc(Cl)nn2)cc1 | 62%
CCN1CCN(Cc2ccc(NC(=O)c3nc4ccc5[nH]ncc5c4c4c3CCCC4)cc2C(F)(F)F)CC1 | -76.9% (active)
CCNC(=S)N(Cc1ccccc1)Cc1ccccc1 | 88.1%
COc1cccc(/C=N/N=C(N)N)c1 | 97.4%
COc1ccc(C2CC(c3ccc(Nc4ccnc5cc(Cl)ccc45)cc3)=NN2c2ccccc2)cc1 (stereo not given) | 90.6%
CCN(CC)CCCC(C)Nc1cnc(C(=O)Nc2ccc(Cl)c3cccnc23)cn1 (stereo not given) | 4.41% (active)
O=C(CS)OCC(COC(=O)CS)(COC(=O)CS)COC(=O)CS | 76.4%
C/C(=C\C(=N\N=C(N)N)c1ccc(Cl)cc1)c1ccc(Cl)cc1 | -88.4% (active)
COc1ccc(/C(=C\c2ccc3c(c2)OCO3)C(=O)Nc2nc3ccc(F)cc3s2)cc1OC | 94.2%
Cc1cc(C)c2c(n1)sc1c(Nc3ccc(Cl)cc3Cl)ncnc12 | 30.5%
COc1ccc(-c2nsc3c2NC(=O)CC3c2cccc(F)c2)cc1 (stereo not given) | 4.49% (active)
O=C(O)c1ccccc1N=Cc1ccccc1 | 101%
COc1cc2nccc(Oc3ccc(NC(=O)C4(C(=O)Nc5c(F)cc(F)cc5F)CC4)cc3)c2cc1Oc1ccc(N)cn1 | 55%
CCCCCCCCNC(C)C(O)c1ccc(SC(C)C)cc1 (stereo not given) | 12.1%
